# DAX1 inh-1: blocks DAX1 repression of SF-1 activated StAR promoter; HEK293T StAR-luciferase reporter, SF-1/DAX-1 repression relief; inhibition, % at 6.8 µM; 1.1% of 370,000 active;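 active = inhibition above the mean over all tested compounds plus 3 SD, cut at about 3.6% in these data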;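 note: 0% = DAX-1 cells with DMSO and 100% = cells lacking DAX-1 with DMSO; higher inhibition means more luminescence from relief of DAX-1 repression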
# hgDAF12 agonist: hgDAF-12 agonism, primary luciferase screen; 1.8% of 370,000 active; AID 687014; HEK293 GAL4-hgDAF12 UAS-luciferase reporter, agonist luminescence; normalized to butyrate control; activation, % at 6.8 µM;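 active = activation above a cutoff set at the mean of all screened compounds plus 3 SD, cut at about 10% in these data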;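 note: 0% = DMSO wells and 100% = sodium butyrate wells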
# hcDAF-12 act: H. contortus DAF-12 activation, primary screen | 1.4% of 370,000 active | AID 652067 | activation, % at 6.8 µM | HEK293 hcDAF-12 lit1-tk-luc reporter, luminescence; 0% DMSO, 100% Δ7-dafachronic acid;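 active = activation above the mean of all tested compounds plus 3 SD, cut at about 5.5% in these data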;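 note: 100% = response to 3 µM Δ7-dafachronic acid high control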
# ssDAF-12 act: activators of S. stercoralis DAF-12 nuclear receptor; HEK293 ssDAF-12/GRIP1 lit1-tk-luc reporter, luminescence; % of 3 µM dafachronic acid response; activation, % at 6.8 µM; 1% of 370,000 active;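 active = activation above the mean over all tested compounds plus 3 SD, cut at about 0.9% in these data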;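 note: 0% = DMSO-only wells and 100% = 3 µM delta7-dafachronic acid wells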
# DAX1 inh-2: inhibitors of human orphan nuclear receptor DAX1 (NR0B1); HEK293 Gal4-DAX1 luciferase reporter, luminescence; inhibition, % at 6.75 µM; 0.99% of 340,000 active;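 active = inhibition above the mean over all tested compounds plus 3 SD, cut at about 4.2% in these data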;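 note: 0% = DAX1-transfected cells with DMSO and 100% = empty-vector control cells with DMSO; inhibition shows as a rise in luminescence from relieved DAX1 repression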
# Target sequence (P51843 207-470 limits assumed): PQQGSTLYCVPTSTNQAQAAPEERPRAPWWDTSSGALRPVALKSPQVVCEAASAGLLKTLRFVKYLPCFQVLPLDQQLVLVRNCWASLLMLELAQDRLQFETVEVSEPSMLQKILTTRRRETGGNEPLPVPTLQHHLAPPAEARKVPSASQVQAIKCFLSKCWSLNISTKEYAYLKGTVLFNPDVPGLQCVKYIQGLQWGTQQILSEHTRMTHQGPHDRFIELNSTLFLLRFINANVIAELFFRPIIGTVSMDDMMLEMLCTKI
# DAX1 conf: confirmation of human DAX1 (NR0B1) inhibitors | shares compounds with DAX1 inh-1 | HEK293T StAR-promoter luciferase reporter, SF-1/DAX-1 repression | inhibition, % at 6.8 µM | 87% of 2,400 active;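 active = inhibition above the average of every tested compound plus 3 SD, cut at about 3.8% in these data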;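 note: 0% = DAX-1 cells with DMSO and 100% = no DAX-1 control cells with DMSO; active compounds raise luminescence by relieving repression of the StAR reporter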
# SF1 mutant ctr: nonselective inhibitor or artifact in SF-1 mutant DAX1 counter-screen. shares compounds with DAX1 inh-1. HEK293 StAR-luciferase, SF-1 AF2 mutant, luminescence. inhibition, % at 6.8 µM. 78% of 2,400 active. AID 652136;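 active = inhibition above the mean of all tested compounds plus 3 SD, cut at about 3% in these data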;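 note: 0% = DAX-1 transfected cells with DMSO and 100% = cells without DAX-1 with DMSO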
# LXR ag: counter-screen for hcDAF-12 agonists: agonists of human LXR-beta | 3,400 tested, under 10 active | activation, % at 6.8 µM | shares compounds with hcDAF-12 act | AID 743027 | HEK293 Gal4-LXR tk-luc reporter, luminescence, 24 h; normalized: DMSO 0%, positive control 100%;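 active = mean percent activation of the reporter above a cutoff set as the average over tested compounds plus their standard deviation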
# Target sequence (P55055 whole entry, looked up, the tested form may be a part): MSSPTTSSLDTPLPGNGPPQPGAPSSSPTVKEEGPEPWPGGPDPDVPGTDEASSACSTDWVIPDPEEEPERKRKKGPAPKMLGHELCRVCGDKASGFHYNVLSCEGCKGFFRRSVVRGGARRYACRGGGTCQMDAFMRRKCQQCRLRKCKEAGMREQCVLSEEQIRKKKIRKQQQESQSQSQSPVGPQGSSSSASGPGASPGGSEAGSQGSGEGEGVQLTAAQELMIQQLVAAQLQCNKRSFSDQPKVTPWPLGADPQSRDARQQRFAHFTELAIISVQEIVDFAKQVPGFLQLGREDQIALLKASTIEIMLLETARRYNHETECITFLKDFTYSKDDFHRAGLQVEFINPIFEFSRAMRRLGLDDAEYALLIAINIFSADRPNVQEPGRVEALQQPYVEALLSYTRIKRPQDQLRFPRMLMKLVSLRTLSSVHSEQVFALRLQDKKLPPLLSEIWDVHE
# hcDAF12 conf: confirmation of H. contortus DAF-12 agonists | shares compounds with hcDAF-12 act | HEK293 hcDAF-12 lit1-tk-luc reporter, luminescence; % of Δ7-dafachronic acid response | activation, % at 6.8 µM | 61% of 3,400 active | AID 743032;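 active = mean activation across triplicate tests above the threshold derived from the earlier primary screen, cut at about 5.5% in these data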;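 note: 0% = DMSO only wells and 100% = 3 µM Δ7-dafachronic acid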
# hgDAF12 ag: hgDAF-12 agonism, confirmation assay; shares compounds with hgDAF12 agonist; HEK293 GAL4-hgDAF12 luciferase reporter, agonist mode; percent of butyrate response; activation, % at 6.8 µM; 80% of 3,300 active;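 active = mean activation over triplicate wells above the hit cutoff derived from the earlier primary screen, cut at about 11% in these data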;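 note: 0% = DMSO low control and 100% = 2 mM sodium butyrate high control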
# LXR ag 2: activates human LXR-beta, counter-screen for DAF-12 agonists; AID 743051; 3,300 tested, under 10 active; activation, % at 6.8 µM; HEK293 Gal4-LXR luciferase reporter, 24 h; shares compounds with hgDAF12 agonist;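 active = mean activation of the triplicate above a set limit carried over from the primary screen, none filed active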
# Numbers without * were called inactive; . = no result given. The list is not random: actives were taken first. Their share in the collection is about 4.1%.
SMILES,DAX1 inh-1,hgDAF12 agonist,hcDAF-12 act,ssDAF-12 act,DAX1 inh-2,DAX1 conf,SF1 mutant ctr,hgDAF12 ag,LXR ag 2,others
Oc1[nH]c2ccccc2c1N=Nc1c(F)c(F)c(Cl)c(F)c1F,0.6,0.0,1.4,-1.0,0.9,.,.,.,.,
COC(=O)c1cc(S(=O)(=O)NCC2CCN(C(=O)C(=O)c3cccs3)CC2)cs1,0.7,1.9,-1.5,-0.9,.,.,.,.,.,
O=C(CNC(=O)c1cccs1)Nc1ccc2c(c1)OCCO2,12.3*,17.3*,4.3,0.5,2.4,8.0*,4.0*,16.3*,0.9,
O=C(CSc1nnc(-c2csc3c2CCCC3)o1)Nc1ccccc1,10.4*,17.7*,14.3*,2.1*,-0.2,19.1*,7.2*,16.0*,1.2,LXR ag=2.2;hcDAF12 conf=18.9*
CC(C)COCc1ccc(O)c2ncccc12,-0.1,-2.6,1.3,-0.4,-1.4,.,.,.,.,
O=C(Nc1ncccc1O)c1ccc2c(c1)OCCO2,32.7*,60.2*,7.2*,1.3*,8.1*,41.8*,21.8*,57.5*,0.8,LXR ag=1.8;hcDAF12 conf=4.0
O=C(NC(=S)Nc1ccc2c(c1)OCCO2)c1ccccc1,4.7*,14.4*,4.0,0.3,1.3,15.8*,8.7*,20.6*,0.9,
CC(=O)Nc1nc(C2COc3ccccc3O2)cs1 (stereo unspecified),5.8*,13.9*,6.7*,0.2,0.7,11.3*,5.1*,15.3*,0.9,LXR ag=1.2;hcDAF12 conf=6.1*
CCn1c(=O)c(C(=O)NNS(=O)(=O)c2ccc(C)cc2)c(O)c2ccccc21,0.0,-1.1,2.7,-0.4,0.0,.,.,.,.,
Cc1ccc2c(c1)C1CS(=O)(=O)N(CCc3ccccc3)CN1C2 (stereo unspecified),-1.0,0.5,-1.6,-0.8,.,.,.,.,.,
CC(=O)Nc1ccc2c(c1)-c1ccc(F)cc1C2,-0.4,3.6,0.8,-1.2,-0.3,.,.,.,.,
COc1cccc(C=C2Cc3ccccc3C2=O)c1,1.2,10.1,3.2,-1.1,.,.,.,.,.,
Cc1cc(N(C)C)ccc1N=Nc1ccc2ncccc2c1,5.2*,15.2*,13.4*,1.7*,5.5*,18.0*,7.6*,17.9*,1.0,LXR ag=1.5;hcDAF12 conf=12.6*
O=C(Nc1ccc2c(c1)OCO2)c1ccc(Cl)s1,4.6*,16.4*,14.2*,1.9*,0.3,11.6*,9.9*,21.0*,1.1,LXR ag=1.7;hcDAF12 conf=12.0*
Cn1c(=O)cc(OCC(=O)N2CCN(c3ccccc3Cl)CC2)c2ccccc21,-1.4,1.9,-0.8,-1.5,.,.,.,.,.,
CNC(=S)Nc1ccc(-c2nc3ccc(C)cc3s2)cc1,5.9*,18.2*,7.3*,1.8*,0.7,11.8*,6.2*,24.2*,1.0,LXR ag=1.8;hcDAF12 conf=8.9*
Fc1ccccc1CSc1ncnc2c1ncn2C1CCCO1 (stereo unspecified),2.8,1.3,0.1,-1.5,-0.8,.,.,.,.,
CCSc1ccccc1C(=O)Nc1nncs1,0.1,1.9,-0.9,-1.2,0.1,.,.,.,.,
CN(C)c1ccc(N=Nc2ccc3ncccc3c2)cc1,9.3*,20.5*,6.0*,1.5*,5.8*,22.3*,7.3*,21.2*,1.2,
CC(C)(C)C(c1nc2ccccc2[nH]1)n1c(-c2cccc(S(C)(=O)=O)c2)nc2ccccc21 (stereo unspecified),16.4*,16.2*,2.6,-0.1,.,7.7*,9.5*,12.3*,0.5,
CCc1cc(C(=O)Nc2ncccc2O)sc1C,20.2*,20.0*,6.4*,0.6,-1.3,21.4*,9.0*,24.6*,0.8,
Cc1cc(C)n2c(Nc3ccc4c(c3)OCCO4)c(-c3ccc(C)o3)nc2n1,5.7*,13.4*,6.9*,0.0,0.4,-1.4,-1.1,9.1,0.6,LXR ag=-0.2;hcDAF12 conf=0.8
Cc1ccc(C(=O)N(C)[C@H]2C[C@H]3c4[nH]c5c(-c6cccc(C)c6)cccc5c4CCN3C[C@H]2[C@H](C)O)cc1,0.3,2.0,-4.2,-1.6,.,.,.,.,.,
Cn1cccc1C(=O)OCC(=O)c1c[nH]c2ccccc12,4.7*,13.8*,10.6*,0.4,4.0,16.0*,8.1*,13.8*,0.8,LXR ag=1.4;hcDAF12 conf=6.3*
COc1cccc(OC)c1C(=O)Nc1cccc(-c2ccc(N3CCOCC3)nn2)c1,5.1*,13.9*,1.8,-0.6,3.0,4.0*,3.4*,9.7,0.4,
SMILES,DAX1 inh-1,hgDAF12 agonist,hcDAF-12 act,ssDAF-12 act,DAX1 inh-2,DAX1 conf,SF1 mutant ctr,hgDAF12 ag,LXR ag 2,others
COc1cccc(NC(=O)C(=S)NC2CCCCC2)c1,9.2*,23.1*,7.2*,0.2,1.6,12.3*,7.9*,17.7*,1.0,LXR ag=1.5;hcDAF12 conf=7.2*
CNc1c(C(=O)O)ccc2c1C(=O)c1ccccc1C2=O,-0.2,-2.8,-2.6,-0.7,-2.3,.,.,.,.,
COc1cccc2sc(Nc3nnc(-c4cccs4)o3)nc12,0.2,5.6,3.8,0.1,-0.9,.,.,.,.,
CCCCSc1ncnc2c1ncn2C1CCCCO1 (stereo unspecified),5.4*,16.7*,1.7,-0.1,5.9*,10.7*,6.0*,16.2*,0.6,
Cc1ccc2ncccc2c1,0.4,-0.1,-1.8,-0.2,0.1,.,.,.,.,
COc1ccc(-c2nc(CC(=O)O)cs2)cc1,-0.5,-0.2,-1.1,-1.0,1.5,.,.,.,.,
O=C(Nc1sc2c(c1-c1nc3ccccc3s1)CCNC2)C(F)(F)F,.,-1.5,0.1,-1.3,.,.,.,.,.,
O=C(NCCc1ccccn1)c1cc(-c2ccccc2Cl)nc2ccccc12,-0.8,0.6,-4.4,-1.8,-0.2,.,.,.,.,
COC(=O)c1ccc(CN2CCCC(CCC(=O)NCc3ccc(C)o3)C2)cc1 (stereo unspecified),0.3,1.2,-1.3,-0.9,2.5,.,.,.,.,
O=C1C(C=Nc2ccc(F)cc2)=C(O)c2ccccc21,5.3*,22.1*,8.9*,0.7,0.0,19.2*,8.7*,20.4*,0.9,LXR ag=1.8;hcDAF12 conf=9.5*
Cc1ccc(CNC2CCC23CCC(c2ccccc2)CC3)o1 (stereo unspecified),.,1.9,-0.2,-1.5,.,.,.,.,.,
CCCCN(C)S(=O)(=O)c1ccc2[nH]c(=O)oc2c1,0.3,0.0,-2.2,-1.4,.,.,.,.,.,

# Source: PubChem BioAssay
